From PubChem
CYP2C19 inh: blockers of cytochrome P450 2C19 activity – biochemical, luminescence, ADME assay, primary screen; inhibition, % at 5 µM; 96,000 compounds, 21% hits; P33261; CYP2C19 Supersomes, luciferin-H EGE luminescence, 30 min;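 active = CYP2C19 inhibition above a set limit at 5 µM in the primary screen, cut at about 50% in these data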;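 also: plate controls were negative control wells for no effect and 2.5 mM tranylcypromine positive control for full effect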
CYP2C9 activ: human CYP2C9 activators, primary screen, biochemical, luminescence; Cytochrome P450 2C9 (Homo sapiens), P11712; recombinant CYP2C9, luciferin-H conversion; active compounds read high; factor 1 = untreated enzyme, 0 = blocked; activation factor at 5 µM; 96,000 compounds, 1.4% hits; AID 1024, 2008;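 active = activation factor of 2 or more for CYP2C9 at a 5 µM dose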;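 also: 0 = sulfaphenazole-blocked wells and 1 = vehicle-only wells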
CYP2C19 activ: human CYP2C19 activators, primary screen, biochemical, luminescence; Cytochrome P450 2C19 (Homo sapiens), P33261; recombinant CYP2C19, luciferin-H EGE luminescence; active compounds read high; 0 = fully inhibited enzyme, 1 = untreated enzyme; activation factor at 5 µM; 96,000 tested, under 10 active;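 active = activation factor of at least 2 at 5 µM in the primary screen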;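 also: 0 = wells with 2.5 mM tranylcypromine and 1 = vehicle-only wells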
CYP2C9 inhib: blockers of cytochrome P450 2C9 activity – biochemical, luminescence, ADME assay, primary screen. P11712. CYP2C9 Supersomes, luciferin-H conversion. inhibition, % at 5 µM. 96,000 compounds, 20% hits. AID 777, 2007;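 active = blocking of liver enzyme CYP2C9 beyond about 50% at 5 µM, limit read from the data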
EphB4 antag: EphB4-ephrin-B2 interaction antagonists, primary screen, biochemical, TNYL-RAW peptide probe, fluorescence polarization. Ephrin type-B receptor 4 (Homo sapiens), P54760. EphB4 LBD / TNYL-RAW-Alexa532 peptide. inhibition, % at 7 µM. 97,000 compounds, 0.15% hits. AID 720, 2007;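 active = inhibition above the screen-wide mean inhibition plus 3 SD, cut at about 15% in these data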;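 also: 0% = DMSO wells and 100% = excess unlabeled TNYL-RAW peptide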
Target sequence (P54760 whole entry, looked up, the tested form may be a part): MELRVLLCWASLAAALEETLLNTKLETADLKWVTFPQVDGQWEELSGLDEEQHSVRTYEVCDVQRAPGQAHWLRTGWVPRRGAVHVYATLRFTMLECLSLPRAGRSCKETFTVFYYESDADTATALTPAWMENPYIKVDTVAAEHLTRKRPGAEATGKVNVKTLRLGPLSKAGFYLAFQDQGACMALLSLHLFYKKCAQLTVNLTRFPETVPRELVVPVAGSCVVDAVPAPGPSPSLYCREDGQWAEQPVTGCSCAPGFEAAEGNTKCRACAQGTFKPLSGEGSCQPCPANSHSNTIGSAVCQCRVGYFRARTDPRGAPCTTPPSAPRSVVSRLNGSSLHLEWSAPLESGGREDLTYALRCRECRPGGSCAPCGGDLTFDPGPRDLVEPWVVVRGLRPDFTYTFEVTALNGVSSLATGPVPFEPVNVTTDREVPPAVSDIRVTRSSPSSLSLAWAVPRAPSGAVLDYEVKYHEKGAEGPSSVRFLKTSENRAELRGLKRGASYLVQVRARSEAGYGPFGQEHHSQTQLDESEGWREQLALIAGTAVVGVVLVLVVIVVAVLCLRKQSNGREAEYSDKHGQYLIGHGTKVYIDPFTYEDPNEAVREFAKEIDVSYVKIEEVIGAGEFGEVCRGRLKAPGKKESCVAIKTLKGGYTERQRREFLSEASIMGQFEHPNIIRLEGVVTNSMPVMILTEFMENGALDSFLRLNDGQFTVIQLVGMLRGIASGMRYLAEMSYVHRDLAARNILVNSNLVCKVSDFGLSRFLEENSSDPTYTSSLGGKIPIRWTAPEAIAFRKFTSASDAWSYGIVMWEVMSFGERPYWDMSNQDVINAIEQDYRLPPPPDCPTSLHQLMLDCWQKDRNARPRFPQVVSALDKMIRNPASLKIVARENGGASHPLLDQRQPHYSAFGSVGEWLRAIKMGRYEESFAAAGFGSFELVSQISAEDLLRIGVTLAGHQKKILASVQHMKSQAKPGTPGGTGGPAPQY
The depositor's hits bear a star; . = not tested or not shown. Only some compounds are listed: those with a hit (about 27% of all), similar ones and a draw of the others.

SMILES	CYP2C19 inh	CYP2C9 activ	CYP2C19 activ	CYP2C9 inhib	EphB4 antag
Clc1cccc(Cl)c1Cn1cc(Br)cn1	29	0.9	0.7	6	-9
COc1ccccc1NC(=O)c1cccs1	4	1.7	1	-67	12
Cc1ccc(S(=O)(=O)N2CCCCC2C(=O)N2CCN(C)CC2)cc1 (stereo not drawn)	1	0.8	1	18	3
Cn1c(=O)c2c(ncn2CC(=O)Nc2ccc(Cl)cc2Cl)n(C)c1=O	18	0.9	0.8	13	-1
COc1ccc2c(c1)C(=O)OC2CC(=O)O (stereo not drawn)	4	0.9	1	10	10
Cc1ccc2c(c1)CCCN2C(=O)c1cc2ccccc2oc1=O	41	2.8*	0.6	-176	2
Cc1nc(N2CCN(c3ccccc3)CC2)c2c3c(sc2n1)CCC3	95*	0.1	0.1	94*	.
CN(c1cccc(NC(=O)CSc2ccc(Cl)cc2)c1)S(C)(=O)=O	25	0.6	0.7	45	-5
Nc1nonc1NC(=O)CSc1nc2ccccc2s1	79*	0.9	0.2	8	-3
COc1ccc(OCC(O)CNc2ccc(Br)cc2)cc1 (stereo not drawn)	97*	0.1	0	90*	-2
COc1ccc(C(C)=O)cc1CN(C)C	-10	1.2	1.1	-19	3
CC(=O)C1=C(C)NC(SCC(=O)c2ccc(Cl)cc2)=C(C#N)C1c1ccco1 (stereo not drawn)	100*	0	0	97*	2
COc1ccc(C(=O)NCCCn2ccnc2)cc1	89*	0.7	0.1	28	-2
COc1ccc(OC)c(NC(=O)Cc2nn(C)c(=O)c3ccccc23)c1	.	.	.	.	-2
Cc1cccc(-n2ccnc2SCC(=O)Nc2nccs2)c1C	53*	0.5	0.5	47	-4
COc1ccc(CN(CCCN2CCOCC2)C(=O)Nc2cccc(Cl)c2)cc1OC	80*	0	0.2	97*	-11
CCCCCC1CC(CC(=O)O)C(=O)O1 (stereo not drawn)	17	0.9	0.8	11	0
Cc1ccccc1C(NC(N)=O)c1ccccc1 (stereo not drawn)	95*	0.7	0.1	29	-3
CC1CCCC(C)N1c1nnc(NC(=O)c2cc(-c3ccc(Br)cc3)on2)s1 (stereo not drawn)	52*	0.3	0.5	74*	5
CCC(C)NS(=O)(=O)c1ccc(S(=O)(=O)Nc2cc3c(cc2C(C)=O)OCO3)cc1 (stereo not drawn)	33	0.7	0.7	28	-5
COc1ccc(Cc2nc(C(=O)Nc3ccccc3)cs2)cc1	88*	0.1	0.1	90*	1
O=C1CCCc2nc(N3CCN(c4ccccc4)CC3)ncc21	22	0.9	0.8	10	-6
Cc1nn(C)cc1/C=N/NC(=O)c1ccc2c(c1)OCO2	4	0.9	1	7	-4
Cc1cccc(Nc2nn3c(=O)c4ccccc4nc3s2)c1	15	0.7	0.8	26	-2
COc1ccccc1CNC(=O)c1cnn2c(C(F)F)cc(C)nc12	61*	2.2*	0.4	-120	-3
SMILES	CYP2C19 inh	CYP2C9 activ	CYP2C19 activ	CYP2C9 inhib	EphB4 antag
c1ccc(CN2CCN(c3nc4ccccc4n4cnnc34)CC2)cc1	36	0.8	0.6	22	0
O=C(O)CCc1ccc(-c2ccc(F)cc2)n1Cc1ccco1	57*	0.9	0.4	9	2
Cc1ccc(-c2nnn(CC(=O)N(Cc3ccco3)C(C(=O)NC3CCCC3)c3cccs3)n2)o1 (stereo not drawn)	.	.	.	.	-1
O=C(CCSc1ccc(F)cc1)Nc1ccc(-n2cnnn2)cc1	59*	0.8	0.4	16	0
CC1=C(C(=O)OCC2CCCO2)C(c2ccncc2)C2=C(CC(C)(C)CC2=O)N1 (stereo not drawn)	57*	0.8	0.4	22	-2
Cc1cc(C)c2[nH]c(=O)c(CN(CC3CCCO3)S(=O)(=O)c3ccc4c(c3)OCCO4)cc2c1 (stereo not drawn)	78*	0.1	0.2	92*	-8
CSc1ccccc1-n1nnnc1SCC(=O)NCc1cccs1	.	.	.	.	2
O=C(CCc1ccccc1)NC(=S)Nc1cc(C(F)(F)F)ccc1N1CCOCC1	88*	0.1	0.1	93*	-3
O=C(c1ccccc1)N1CCCOC1c1ccccc1 (stereo not drawn)	-7	1.1	1.1	-15	-4
COc1ccc(N)cc1C#N	-7	1.1	1.1	-7	1
Cc1cccc(OCCCCc2c(C)n[nH]c2C)c1	89*	0.2	0.1	76*	-7
COCCCNC(=O)c1c(N)n(/N=C/c2cccnc2)c2nc3ccccc3nc12	22	1	0.8	-3	.
O=C(NCCc1ccc(Cl)cc1)C1CCN(c2cnccn2)CC1	52*	0.3	0.5	66*	-1
Cc1ccc(NC(=O)C2CCCN(S(=O)(=O)c3c(C)noc3C)C2)cc1F (stereo not drawn)	28	0.8	0.7	18	-5
O=C(c1cc(-c2ccccc2)nc2ccccc12)N1CCN(c2ccccn2)CC1	37	0.5	0.6	52*	-4
Cc1cccc(OCC(=O)Nc2nonc2NC(=O)COc2cccc(C)c2)c1	.	.	.	.	1
Fc1ccc(CSc2nc3ncccc3[nH]2)cc1	82*	0.5	0.2	51*	-7
CCN(CC)C(=O)N1CCN(S(=O)(=O)c2ccc(C)cc2)CC1	30	1.4	0.7	-38	-11
COC(=O)c1[nH]c2ccc(C)cc2c1NC(=O)CCN1CCN(Cc2ccc3c(c2)OCO3)CC1	37	0.8	0.6	18	6
COc1cc(-c2nc(S(=O)(=O)c3ccc(C)cc3)c(N3CCOCC3)o2)cc(OC)c1OC	33	0.5	0.7	51*	-5
CC1(C)NC(=O)N(CCOCCOc2c(Cl)cc(Cl)cc2Cl)C1=O	56*	0.6	0.4	40	-2
CC1(C)CC(=O)C(C=NCCCn2ccnc2)=C(O)C1	48	0.9	0.5	8	-7
CCC(C(=O)O)n1c(C(F)(F)F)nc2ccccc21 (stereo not drawn)	-6	1.2	1.1	-19	-4
CC(C)CC1(C)NC(=O)N(CC(=O)NC(=O)Nc2ccc3c(c2)OCCO3)C1=O (stereo not drawn)	43	0.9	0.6	11	-2
CCOC(=O)CNS(=O)(=O)c1ccc(C(=O)O)cc1	2	1	1	5	-1
